According to PMC10726135, “HNF4α isoforms regulate the circadian balance between carbohydrate and lipid metabolism in the liver”:
Over roughly 18,000 sequences, “log2 normalized intensity” has its median near 0.36; the highest 2% begin near 7.3. Shown is part of a subset that was picked to be rich in the highest values.

Each sequence was assayed against T1, HNF4alpha8 (COS-7 nuclear extract) (Homo sapiens, UniProt P41235-5 1-452) (assay: protein-binding microarray; COS-7 nuclear extract on double-stranded Agilent 4x180k PBM; binding buffer, salt, pH and temperature not given in the material; high values mean tight binding). Details: chain copies: 2; label: 3' end of strand 1 on the slide; dsDNA, one strand shown.
T1 sequence: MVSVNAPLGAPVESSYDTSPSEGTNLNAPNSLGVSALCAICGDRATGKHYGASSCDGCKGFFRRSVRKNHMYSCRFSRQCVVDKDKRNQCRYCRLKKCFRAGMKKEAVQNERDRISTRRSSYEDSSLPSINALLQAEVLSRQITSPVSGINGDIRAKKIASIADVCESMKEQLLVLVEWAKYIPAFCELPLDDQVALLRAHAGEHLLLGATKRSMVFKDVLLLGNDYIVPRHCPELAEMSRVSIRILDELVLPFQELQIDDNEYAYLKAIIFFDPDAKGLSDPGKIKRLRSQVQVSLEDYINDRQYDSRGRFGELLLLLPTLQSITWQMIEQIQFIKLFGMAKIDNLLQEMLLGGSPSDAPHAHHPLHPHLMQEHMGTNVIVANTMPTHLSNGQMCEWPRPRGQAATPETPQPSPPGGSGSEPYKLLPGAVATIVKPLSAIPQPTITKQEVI
Procedure, shortened: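 A custom Agilent SurePrint G3 4x180k array, spotted in quadruplicate with ~44,000 test sequences as ~60-nt oligonucleotides made double-stranded, was incubated with nuclear extracts. The extracts came from COS-7 cells transiently transfected by CaPO4 with a human HNF4α isoform expression vector. Bound HNF4α was imaged on an Agilent G2565CA scanner at 2-µm resolution, and the binding signal was taken as Agilent software's background-corrected, normalized gProcessedSignal.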
“ATCACTGAAGCGACCCCTCGAGGCAACCTTGCCTAGGGAGATTAGAGTATCGGTCGA” showed a binding signal of 1.75 log2 normalized intensity.
Work on “CCTATGGTCTGTTCACTTGCCAAGCCTAGTGCCTAGGGAGATTAGAGTATCGGTCGA” yielded a binding signal of -0.838 log2 normalized intensity.
“CTTGGGGTCAAAGTACATCCCCTAAAACATGCCTAGGGAGATTAGAGTATCGGTCGA” showed a binding signal of 6.61 log2 normalized intensity.
For “AATGTGTGTTCTGCTGCCATTGGATGGAATGCCTAGGGAGATTAGAGTATCGGTCGA”, the binding signal was 1.51 log2 normalized intensity.
Work on “AAGGGCTGAGGTTAAAGTCCACATTCTTTAGCCTAGGGAGATTAGAGTATCGGTCGA” yielded a binding signal of 6.82 log2 normalized intensity.
With “ATGTGGTCCTAAGACTAACCTTTGACCATCGCCTAGGGAGATTAGAGTATCGGTCGA” the binding signal was 8.15 log2 normalized intensity.
“TTAACCTCTATTGACCTTCTTATTTGGAGAGCCTAGGGAGATTAGAGTATCGGTCGA” showed a binding signal of 2.41 log2 normalized intensity.
For “CTGGGATGAGATACCCATTCACATGACCTTGCCTAGGGAGATTAGAGTATCGGTCGA”, the binding signal was 3.92 log2 normalized intensity.
“GAGGACTTTGGCCTTTTGTGAGATATGGACGCCTAGGGAGATTAGAGTATCGGTCGA” gave a binding signal of 4.16 log2 normalized intensity.
For “TGCCAGCCCCGAGATAACCCCTCTCCAAGCGCCTAGGGAGATTAGAGTATCGGTCGA”, the binding signal was 4.43 log2 normalized intensity.
“TTACTTTTGCAAGGTTTGTTCTTATCATGCGCCTAGGGAGATTAGAGTATCGGTCGA” showed a binding signal of 0.712 log2 normalized intensity.
For “ATTGCCGACCTCATGAGTAGAGAGCAATCAGCCTAGGGAGATTAGAGTATCGGTCGA”, the binding signal was -0.943 log2 normalized intensity.
Sequence “CTCCCCCACGACAGAATTGACTCTTCGTTTGCCTAGGGAGATTAGAGTATCGGTCGA” has a binding signal of 2.63 log2 normalized intensity.
With “AATTCCCTGCAAGGACAAAGGTCATGTTTTGCCTAGGGAGATTAGAGTATCGGTCGA” the binding signal was 7.11 log2 normalized intensity.
In the case of “CTAGGCTCCAGGGCACTGCCCTTTGGAACCGCCTAGGGAGATTAGAGTATCGGTCGA”, the binding signal is reported as 7.42 log2 normalized intensity.
“GCTCTCCGTGGACTTTGCCCCCTACAGTTTGCCTAGGGAGATTAGAGTATCGGTCGA” gave a binding signal of 10.5 log2 normalized intensity.
Work on “CATACCAGGTGTAAAGTCTGGCATACAGGGGCCTAGGGAGATTAGAGTATCGGTCGA” yielded a binding signal of 0.00259 log2 normalized intensity.
With “GGAATGAGCAGGAACCTTGTGGTGGTGAAAGCCTAGGGAGATTAGAGTATCGGTCGA” the binding signal was 0.216 log2 normalized intensity.
“CTCCAAACATCTTTGGTATGGACTGATATTGCCTAGGGAGATTAGAGTATCGGTCGA” was tested, and the binding signal was 1.85 log2 normalized intensity.
For “TGATAGCCATCTGGTGGACTTTGCTCTGCTGCCTAGGGAGATTAGAGTATCGGTCGA”, the binding signal was 8.15 log2 normalized intensity.
Sequence “ATTCAGCATTGCTTGGGAGCAGTCCTTGGGGCCTAGGGAGATTAGAGTATCGGTCGA” has a binding signal of -0.959 log2 normalized intensity.
“CTGACCTCTTTTGGATTTTTCCATATCTGTGCCTAGGGAGATTAGAGTATCGGTCGA” gave a binding signal of 1.57 log2 normalized intensity.
“GTTTTACAAACACAATGGAAGGCTGTATGTGCCTAGGGAGATTAGAGTATCGGTCGA” gave a binding signal of 0.119 log2 normalized intensity.
“GGGGGTTTGCAACCTTTGATAACCTACAACGCCTAGGGAGATTAGAGTATCGGTCGA” showed a binding signal of 1.37 log2 normalized intensity.
“CCCCACCCGCGGTCCGTCCCTCCTGGTCGAGCCTAGGGAGATTAGAGTATCGGTCGA” showed a binding signal of 3.57 log2 normalized intensity.
In the case of “CTACAGGGTATGAATTTAACCTTTGCTCTCGCCTAGGGAGATTAGAGTATCGGTCGA”, the binding signal is reported as 7.57 log2 normalized intensity.
Sequence “ATAGACTGTCCCTCAGTGTGGGACTTTGGTGCCTAGGGAGATTAGAGTATCGGTCGA” has a binding signal of 3.52 log2 normalized intensity.
Work on “TCTAAGGCAAAACACCCCTTTCACTTCTTCGCCTAGGGAGATTAGAGTATCGGTCGA” yielded a binding signal of 0.915 log2 normalized intensity.
Sequence “GACTGTCTTAGGAAAGAACAGGTCAAAGGTGCCTAGGGAGATTAGAGTATCGGTCGA” has a binding signal of 5.06 log2 normalized intensity.
Work on “ACTTTGGAACTCAGTTAATGTACAGAGTATGCCTAGGGAGATTAGAGTATCGGTCGA” yielded a binding signal of 0.96 log2 normalized intensity.
“GTGACGGAGGTGACCTTTGGTTGTCCTTACGCCTAGGGAGATTAGAGTATCGGTCGA” showed a binding signal of 4.94 log2 normalized intensity.
“GAATTTGGACTTTGCACTAAAAGCCATGAGGCCTAGGGAGATTAGAGTATCGGTCGA” gave a binding signal of 6.28 log2 normalized intensity.
With “GGTGGACTTTGGCCGTGAAGCCGTCCTGTCGCCTAGGGAGATTAGAGTATCGGTCGA” the binding signal was 5.87 log2 normalized intensity.
“CTCTTTTACTGTACTTCTTTAGGACTGCTCGCCTAGGGAGATTAGAGTATCGGTCGA” was tested, and the binding signal was 1.37 log2 normalized intensity.
For “TGGGGTCTCGCTGCTTCGGCCTTTGACCTCGCCTAGGGAGATTAGAGTATCGGTCGA”, the binding signal was 8.46 log2 normalized intensity.
“CTGCTTCGGCCTTTGACCTCGTGATAACGAGCCTAGGGAGATTAGAGTATCGGTCGA” gave a binding signal of 5.83 log2 normalized intensity.
For “TGTCTTCTGACCTTTGGCAATATCTCCCAGGCCTAGGGAGATTAGAGTATCGGTCGA”, the binding signal was 3.96 log2 normalized intensity.
Work on “CTATGGAACATGGACTTTGAACCTCTCTTCGCCTAGGGAGATTAGAGTATCGGTCGA” yielded a binding signal of 9.09 log2 normalized intensity.
With “CATCTGAACTCTTCATGGACTCCTCTTATCGCCTAGGGAGATTAGAGTATCGGTCGA” the binding signal was 2.06 log2 normalized intensity.
Work on “TTTTCCACCCTCCCCTCCCCCTCCTCCCCTGCCTAGGGAGATTAGAGTATCGGTCGA” yielded a binding signal of 7.22 log2 normalized intensity.
Sequence “TGAAAGTTCTCTGGGCTTTTTGATCTTGTCGCCTAGGGAGATTAGAGTATCGGTCGA” has a binding signal of 1.25 log2 normalized intensity.
“ATCTCCCAGTTCTTTTGACCTTTGCCTCATGCCTAGGGAGATTAGAGTATCGGTCGA” was tested, and the binding signal was 8.61 log2 normalized intensity.
